{"source": "the antibiotic and cytotoxicity screens of Wong et al. (2023)", "note": "The campaign covered roughly 39,000 compounds. About 3,300 (8.5%) were called active. For the sample, actives were picked, then their nearest neighbours and some compounds at random.", "data": [{"tested_on": "HepG2", "assay": "cytotoxicity call (relative viability < 0.9)", "details": "10 µM", "values": [{"smiles": "C[C@@H]1CN([C@H](C)CO)C(=O)c2cc(NC(=O)Nc3cccc4ccccc34)ccc2O[C@H]1CN(C)Cc1ccncc1", "cytotoxicity call": "inactive"}, {"smiles": "COc1ccc([Si](C)(C)[C@H]2[C@H](CC(=O)N3Cc4ccccc4C[C@H]3CO)O[C@@]3(C(=O)N(Cc4ccc(N5C(=O)c6cccc7cccc5c67)cc4)c4ccccc43)[C@@H]2C)cc1", "cytotoxicity call": "inactive"}, {"smiles": "CCN1CCCC1CNC(=O)c1cc(S(N)(=O)=O)ccc1OC", "note": "(configuration not stated)", "cytotoxicity call": "inactive"}, {"smiles": "C=C1C(=O)OC2C1CCC(C)=CCCC1(C)OC21", "note": "(configuration not stated)", "cytotoxicity call": "active"}, {"smiles": "C[C@H](CO)N1C[C@H](C)[C@H](CN(C)CC2CCCCC2)Oc2ccc(NC(=O)CCCCCC(=O)Nc3ccccc3N)cc2C1=O", "cytotoxicity call": "active"}, {"smiles": "C[C@H](CO)N1C[C@H](C)[C@H](CN(C)Cc2ccc(C(=O)Nc3ccccc3N)cc2)Oc2c(NS(=O)(=O)c3ccc(Cl)cc3)cccc2C1=O", "cytotoxicity call": "active"}, {"smiles": "CC(=O)N(C)C[C@@H]1Oc2cc(C#CCN(C)C)ccc2S(=O)(=O)N([C@@H](C)CO)C[C@@H]1C", "cytotoxicity call": "inactive"}, {"smiles": "Nc1ccn([C@@H]2O[C@H](CO)[C@@H](O)[C@@H]2O)c(=O)n1", "cytotoxicity call": "inactive"}, {"smiles": "O=C(O)[C@H]1NC(=O)[C@@H]1Cc1ccccc1", "cytotoxicity call": "inactive"}, {"smiles": "C[C@@H]1CCCCO[C@H](CN(C)Cc2ccc(C(F)(F)F)cc2)[C@H](C)CN([C@H](C)CO)C(=O)c2cc(NS(=O)(=O)c3ccc(Cl)cc3)ccc2O1", "cytotoxicity call": "active"}, {"smiles": "COc1ccc(NC(=O)N(C)C[C@@H]2OCCCC[C@H](C)Oc3ccc(NS(=O)(=O)c4cccs4)cc3C(=O)N([C@@H](C)CO)C[C@@H]2C)cc1", "cytotoxicity call": "inactive"}, {"smiles": "C[C@@H]1CN([C@H](C)CO)C(=O)c2cc(Br)cnc2O[C@H]1CN(C)C(=O)Nc1ccc2c(c1)OCO2", "cytotoxicity call": "inactive"}, {"smiles": "CCCCN(CCCC)CC[C@@H](O)c1cc2c(Cl)cc(Cl)cc2c2cc(C(F)(F)F)ccc12", "cytotoxicity call": "inactive"}, {"smiles": "O=C(O)c1cnns1", "cytotoxicity call": "inactive"}, {"smiles": "CC(C)Oc1oc(C(=O)NC2CCCCC2)c(-c2ccc(Cl)cc2)c1S(=O)(=O)c1ccc(Cl)cc1", "cytotoxicity call": "inactive"}, {"smiles": "COc1ccc2c(c1)OCC(Cc1ccc(OC)c(O)c1)C2=O", "note": "(configuration not stated)", "cytotoxicity call": "active"}, {"smiles": "CC(C)NC(=O)Nc1cccc2c1O[C@H](CN(C)Cc1ccc(C(=O)O)cc1)[C@H](C)CN([C@H](C)CO)C2=O", "cytotoxicity call": "inactive"}, {"smiles": "C[C@H](CO)N1C[C@H](C)[C@@H](CN(C)Cc2ccc3c(c2)OCO3)OCCCC[C@H](C)Oc2ccc(NS(=O)(=O)c3ccccc3)cc2C1=O", "cytotoxicity call": "inactive"}, {"smiles": "Cc1ccc(S(=O)(=O)N(C)C[C@@H]2OCCCC[C@H](C)Oc3ccc(NC(=O)Nc4ccc(C(F)(F)F)cc4)cc3C(=O)N([C@H](C)CO)C[C@@H]2C)cc1", "cytotoxicity call": "inactive"}, {"smiles": "C[C@@H]1CN([C@H](C)CO)S(=O)(=O)c2ccc(-c3cncnc3)cc2O[C@@H]1CN(C)C(=O)CN(C)C", "cytotoxicity call": "inactive"}, {"smiles": "Cc1noc(C)c1NC(=O)Nc1ccc2c(c1)C(=O)N([C@@H](C)CO)C[C@@H](C)[C@@H](CN(C)Cc1ccc(C(F)(F)F)cc1)O2", "cytotoxicity call": "inactive"}, {"smiles": "C[C@@H]1CN([C@@H](C)CO)C(=O)c2cc(NS(=O)(=O)c3cccs3)ccc2O[C@@H](C)CCCCO[C@@H]1CN(C)C(=O)Nc1cccc2ccccc12", "cytotoxicity call": "inactive"}, {"smiles": "C[C@@H]1CN([C@H](C)CO)C(=O)c2cc(NS(=O)(=O)c3cccs3)ccc2O[C@@H]1CN(C)Cc1ccc(-c2ccccc2)cc1", "cytotoxicity call": "active"}, {"smiles": "C[C@H]1CN([C@@H](C)CO)C(=O)c2cc(C#CCC3CCCC3)cnc2O[C@@H]1CN(C)C(=O)c1cnccn1", "cytotoxicity call": "inactive"}, {"smiles": "COCCOC(=O)N1C(=O)[C@@]2(c3ccccc31)[C@H](C(=O)Nc1nc3ccccc3s1)[C@H]1C(=O)O[C@H](c3ccccc3)[C@H](c3ccccc3)N1[C@@H]2c1ccc(OCCO)cc1", "cytotoxicity call": "inactive"}, {"smiles": "COc1ccc(S(=O)(=O)N(C)C[C@H]2OCCCC[C@H](C)Oc3ccc(NC(=O)Nc4c(C)noc4C)cc3C(=O)N([C@@H](C)CO)C[C@@H]2C)cc1", "cytotoxicity call": "active"}, {"smiles": "CN(C)CC(=O)N[C@@H]1CC[C@@H](CC(=O)O)O[C@H]1CO", "cytotoxicity call": "inactive"}, {"smiles": "Cc1noc(C)c1NC(=O)N(C)C[C@@H]1Oc2c(NC(=O)Nc3cccc4ccccc34)cccc2C(=O)N([C@@H](C)CO)C[C@@H]1C", "cytotoxicity call": "inactive"}, {"smiles": "Nc1nc(F)nc2c1ncn2[C@@H]1O[C@H](COP(=O)(O)O)[C@@H](O)[C@@H]1O", "cytotoxicity call": "inactive"}, {"smiles": "CC=CCC(C)C(O)C1C(=O)NC(CC)C(=O)N(C)CC(=O)N(C)C(CC(C)C)C(=O)NC(C(C)C)C(=O)N(C)C(CC(C)C)C(=O)NC(C)C(=O)NC(C)C(=O)N(C)C(CC(C)C)C(=O)N(C)C(CC(C)C)C(=O)N(C)C(C(C)C)C(=O)N1C", "note": "(configuration not stated)", "cytotoxicity call": "active"}, {"smiles": "C[C@@H]1CN([C@H](C)CO)C(=O)c2cc(NC(=O)C3CC3)ccc2O[C@H]1CN(C)Cc1ccc(-c2ccccc2)cc1", "cytotoxicity call": "inactive"}, {"smiles": "C[C@H](CO)N1C[C@H](C)[C@@H](CN(C)S(=O)(=O)c2ccccc2)Oc2ncc(Br)cc2C1=O", "cytotoxicity call": "inactive"}, {"smiles": "COc1ccc(S(=O)(=O)N(C)C[C@H]2OCCCC[C@H](C)Oc3ccc(NC(=O)NC4CCCCC4)cc3C(=O)N([C@@H](C)CO)C[C@H]2C)cc1", "cytotoxicity call": "inactive"}, {"smiles": "C[C@@H]1CN([C@H](C)CO)C(=O)Cc2cc(NC(=O)Cc3ccccc3)ccc2O[C@H]1CN(C)C(=O)Nc1ccc(C(F)(F)F)cc1", "cytotoxicity call": "inactive"}, {"smiles": "COC(=O)[C@@]12OC[C@]34[C@H]([C@@H](O)[C@@H]1O)[C@@]1(C)CC(=O)C(=O)[C@H](C)[C@@H]1C[C@H]3OC(=O)[C@H](OC(=O)/C=C(\\C)C(C)C)[C@@H]24", "cytotoxicity call": "active"}, {"smiles": "COc1ccc(CN(C)C[C@H]2OCCCC[C@H](C)Oc3ccc(NC(=O)Nc4ccc(F)cc4)cc3C(=O)N([C@H](C)CO)C[C@@H]2C)cc1", "cytotoxicity call": "inactive"}, {"smiles": "Cc1ccc(S(=O)(=O)NCC[C@H]2CC[C@H](NS(=O)(=O)c3ccccc3Cl)[C@H](CO)O2)cc1", "cytotoxicity call": "inactive"}, {"smiles": "C[C@H](CO)N1C[C@H](C)[C@H](CN(C)C(=O)C2CCCCC2)OCCCC[C@H](C)Oc2ccc(NC(=O)Nc3ccc(C(F)(F)F)cc3)cc2C1=O", "cytotoxicity call": "inactive"}, {"smiles": "C[C@@H]1CN([C@H](C)CO)C(=O)c2cc(NC(=O)Nc3ccc(F)cc3)ccc2O[C@@H](C)CCCCO[C@@H]1CN(C)S(=O)(=O)c1ccc(Cl)cc1", "cytotoxicity call": "inactive"}, {"smiles": "C[C@H]1O[C@@H](OC(=O)[C@]23CCC(C)(C)C[C@H]2C2=CC[C@H]4[C@@]5(C)CC[C@H](O[C@@H]6O[C@H](C(=O)O)[C@@H](O)[C@H](O[C@@H]7OC[C@@H](O)[C@H](O)[C@H]7O)[C@H]6O[C@@H]6O[C@H](CO)[C@H](O)[C@H](O)[C@H]6O)[C@@](C)(C=O)[C@@H]5CC[C@@]4(C)[C@]2(C)C[C@H]3O)[C@H](O[C@H]2O[C@@H](CO)[C@@H](O)[C@@H](O)[C@@H]2O)[C@@H](O)[C@H]1O[C@@H]1O[C@H](C)[C@@H](O[C@H]2OC[C@@H](O)[C@@H](O)[C@@H]2O)[C@H](O)[C@@H]1O", "cytotoxicity call": "inactive"}, {"smiles": "C[C@@H]1CN([C@H](C)CO)C(=O)c2cc(NC(=O)C3CCCCC3)ccc2O[C@@H](C)CCCCO[C@H]1CN(C)Cc1ccc(C(F)(F)F)cc1", "cytotoxicity call": "inactive"}, {"smiles": "C[C@H](CO)N1C[C@H](C)[C@H](CN(C)C(=O)c2ccccc2)OCCCC[C@H](C)Oc2ccc(NC(=O)c3ccccc3)cc2C1=O", "cytotoxicity call": "inactive"}, {"smiles": "CC(C)CC#Cc1ccc2c(c1)O[C@H](CN(C)C(=O)Cc1ccncc1)[C@H](C)CN([C@H](C)CO)S2(=O)=O", "cytotoxicity call": "inactive"}, {"smiles": "CN(C)CC(=O)N[C@H]1C=C[C@@H](CC(=O)O)O[C@@H]1CO", "cytotoxicity call": "inactive"}, {"smiles": "C[C@@H]1CN([C@H](C)CO)C(=O)c2cccc(NC(=O)Nc3ccc(C(F)(F)F)cc3)c2O[C@H]1CN(C)Cc1ccccc1", "cytotoxicity call": "inactive"}, {"smiles": "O=C(CN1CCOCC1)N[C@H]1CC[C@H](CCn2cc(C3CC3)nn2)O[C@@H]1CO", "cytotoxicity call": "inactive"}, {"smiles": "C[C@@H]1CN([C@H](C)CO)C(=O)c2cc(NS(C)(=O)=O)ccc2O[C@@H]1CN(C)C(=O)Nc1ccc2c(c1)OCO2", "cytotoxicity call": "inactive"}, {"smiles": "C[C@@H]1CN([C@@H](C)CO)C(=O)c2cccc(NC(=O)Nc3ccccc3)c2O[C@@H]1CN(C)Cc1ccc(C(F)(F)F)cc1", "cytotoxicity call": "inactive"}, {"smiles": "C[C@H]1CCCCO[C@@H](CN(C)Cc2ccccc2)[C@@H](C)CN([C@@H](C)CO)C(=O)c2cc(NS(=O)(=O)c3cccs3)ccc2O1", "cytotoxicity call": "active"}, {"smiles": "CO[C@H]1O[C@H](CO)[C@@H](OC(=O)Nc2ccccc2)[C@@H]2OC(=O)[C@@H](Cc3ccc4ccccc4c3)C/C=C/C[C@H](Cc3ccc4ccccc4c3)C(=O)O[C@@H]12", "cytotoxicity call": "inactive"}, {"smiles": "O=C(CCCN1CCN(c2ccccn2)CC1)c1ccc(F)cc1", "cytotoxicity call": "inactive"}, {"smiles": "CC(C)CC#Cc1ccc2c(c1)O[C@@H](CN(C)C(=O)Cc1ccncc1)[C@H](C)CN([C@H](C)CO)S2(=O)=O", "cytotoxicity call": "inactive"}, {"smiles": "COc1ccc2c3c(n(c2c1)C)[C@@H](CO)N(CC1CCCC1)C[C@]13CCN(CC1)C(=O)Nc1ccccc1", "cytotoxicity call": "active"}, {"smiles": "CC(=O)c1ccc(F)c(Cl)c1", "cytotoxicity call": "inactive"}, {"smiles": "C[C@@H]1CN([C@H](C)CO)C(=O)Cc2cc(N(C)C)ccc2O[C@@H]1CN(C)S(=O)(=O)c1cn(C)cn1", "cytotoxicity call": "inactive"}, {"smiles": "C[C@@H]1CCCCO[C@@H](CN(C)C(=O)Nc2cccc3ccccc23)[C@@H](C)CN([C@H](C)CO)C(=O)c2cc(NS(=O)(=O)c3ccccc3)ccc2O1", "cytotoxicity call": "inactive"}, {"smiles": "S=c1[nH]c2ccccc2s1", "cytotoxicity call": "inactive"}, {"smiles": "COc1ccc(S(=O)(=O)N(C)C[C@@H]2Oc3cc(-c4ccccc4OC)ccc3S(=O)(=O)N([C@@H](C)CO)C[C@@H]2C)cc1", "cytotoxicity call": "inactive"}, {"smiles": "Cc1cc(C2CCCCC2)n(O)c(=O)c1.NCCO", "cytotoxicity call": "active"}, {"smiles": "C[C@@H]1CN([C@@H](C)CO)C(=O)c2ccccc2-c2ccccc2CO[C@H]1CN(C)C(=O)c1cc(Cl)cc(Cl)c1", "cytotoxicity call": "inactive"}, {"smiles": "CCOc1ccc([C@@H](C)N)cc1OCC", "cytotoxicity call": "inactive"}, {"smiles": "C[C@@H]1CCCCO[C@@H](CN(C)Cc2ccncc2)[C@H](C)CN([C@@H](C)CO)C(=O)c2cc(NC(=O)CCCCCC(=O)Nc3ccccc3N)ccc2O1", "cytotoxicity call": "inactive"}, {"smiles": "C=C[C@](C)(O)CC/C=C(\\C)C(=O)O[C@@H]1[C@@H](O[C@@](C)(C=C)CC/C=C(\\C)C(=O)O[C@H]2C[C@@]3(C(=O)O[C@H]4OC[C@@H](O[C@H]5O[C@@H](CO)[C@@H](O)[C@@H](O[C@H]6O[C@@H](CO)[C@@H](O[C@H]7O[C@@H](CO)[C@@H](O)[C@@H](O)[C@@H]7O)[C@@H](O)[C@@H]6O)[C@@H]5O)[C@@H](O)[C@@H]4O)[C@@H](O)C[C@@]4(C)C(=CC[C@H]5[C@@]6(C)CC[C@@H](O[C@H]7O[C@@H](CO)[C@@H](O[C@H]8O[C@@H](CO)[C@@H](O)[C@@H](O[C@H]9OC[C@@H](O)[C@@H](O)[C@@H]9O)[C@@H]8O)[C@@H](O)[C@@H]7O)C(C)(C)[C@@H]6CC[C@@]54C)[C@@H]3CC2(C)C)OC[C@@H](O)[C@H]1O", "cytotoxicity call": "active"}, {"smiles": "Clc1ccc(CSC(Cn2ccnc2)c2ccc(Cl)cc2Cl)cc1.O=[N+]([O-])O", "note": "(configuration not stated)", "cytotoxicity call": "active"}, {"smiles": "C[C@@H]1CN([C@@H](C)CO)C(=O)c2cc(NC(=O)c3ccncc3)ccc2O[C@@H]1CN(C)Cc1ccncc1", "cytotoxicity call": "inactive"}, {"smiles": "C=CC(=O)Nc1ccc([C@@H](CCc2ccc(OC)c(OC)c2)OC(=O)[C@@H]2CCCCN2C(=O)C(=O)C(C)(C)CC)cc1", "cytotoxicity call": "inactive"}, {"smiles": "CC(=O)N(O)CCCCNC(=O)CCC(=O)N(O)CCCCCNC(=O)CCC(=O)N(O)CCCCCN", "cytotoxicity call": "inactive"}, {"smiles": "O=C(N[C@H]1CC[C@H](CCNS(=O)(=O)c2ccccc2)O[C@@H]1CO)c1cnccn1", "cytotoxicity call": "inactive"}, {"smiles": "COC(=O)C=Cc1cc(OC)c(OC)c(OC)c1", "cytotoxicity call": "inactive"}, {"smiles": "C[C@H](CO)N1C[C@H](C)[C@@H](CN(C)Cc2ccc(C(F)(F)F)cc2)Oc2c(NC(=O)Nc3ccccc3)cccc2C1=O", "cytotoxicity call": "inactive"}, {"smiles": "COc1ccc(CN(CCN(C)C)c2ccccn2)cc1.O=C(O)C=CC(=O)O", "cytotoxicity call": "inactive"}, {"smiles": "CN(C)CCCNC(=O)C[C@@H]1CC[C@H](NS(=O)(=O)c2ccccc2)[C@H](CO)O1", "cytotoxicity call": "inactive"}]}]}
